From PubChem
This is a sample that favours compounds with a hit; in the whole collection about 3.5% have one here.
Mtb betalactam: beta-lactam sensitization of Mtb H37Rv. M. tuberculosis H37Rv growth with meropenem, percent inhibition. 330,000 compounds, 0.27% hits. AID 434955. inhibition, % at 25 µM; call rule not given here;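 note: growth measured after seven days incubation then overnight dye step; 0% = bacteria only wells and 100% = bacteria with antibiotic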
FBA Mtb inh: inhibitors of M. tuberculosis fructose-bisphosphate aldolase | purified M. tuberculosis FBA, fluorescence read-out | inhibition, % at 1 µM | 360,000 compounds, 2.3% hits | AID 588726;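 note: 0% = vehicle and 100% = reference inhibitor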
Rv3671c inh: inhibits the M. tuberculosis serine protease Rv3671c; P9WHR9; inhibition, % at 5.96 µM; 320,000 compounds, 0.048% hits; AID 2606; in the data active = inhibition above about 38%;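 note: extracellular domain of Rv3671c used as enzyme; 0% = enzyme with DMSO and 100% = no enzyme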
Mtb UGM inh: blocks M. tuberculosis UGM enzyme; 320,000 compounds, 0.06% hits; P9WIQ1; purified UGM, fluorescence polarization probe displacement; inhibition, % at 10 µM; in the data active = inhibition above about 10%, passing the limit was not always enough
Target sequence (P9WIQ1 whole entry, looked up): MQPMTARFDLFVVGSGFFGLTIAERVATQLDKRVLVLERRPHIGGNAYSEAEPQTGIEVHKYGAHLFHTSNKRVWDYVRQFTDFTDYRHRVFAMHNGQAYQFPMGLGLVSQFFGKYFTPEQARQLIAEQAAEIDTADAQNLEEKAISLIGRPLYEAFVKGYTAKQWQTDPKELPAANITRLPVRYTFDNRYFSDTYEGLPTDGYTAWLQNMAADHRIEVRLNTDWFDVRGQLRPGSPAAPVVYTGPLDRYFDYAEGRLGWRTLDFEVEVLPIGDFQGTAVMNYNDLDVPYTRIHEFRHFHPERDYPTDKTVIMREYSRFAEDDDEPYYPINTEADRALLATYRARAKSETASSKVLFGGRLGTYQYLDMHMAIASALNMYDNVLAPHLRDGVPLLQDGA
GDH-TPI counter-1: counter-screen for M. tuberculosis FBA inhibitors: GDH-TPI coupled enzymes | GDH-TPI coupled enzyme counterscreen, NADH absorbance | 360,000 compounds, 1.2% hits | inhibition, % at 4.8 µM | AID 588335; in the data active = inhibition above about 30%;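 note: 0% = DMSO wells and 100% = wells lacking the enzyme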
Mtb FBA confirm: confirmation of M. tuberculosis fructose-bisphosphate aldolase inhibitors; shares compounds with FBA Mtb inh; purified M. tuberculosis FBA, fluorescence read-out; inhibition, % at 1 µM; 5,600 compounds, 78% hits; AID 651616;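 note: 0% = vehicle wells and 100% = reference inhibitor wells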
GDH-TPI counter-2: counter-screen for M. tuberculosis FBA inhibitors: GDH-TPI coupled enzyme inhibition; 5,600 compounds, 81% hits; shares compounds with FBA Mtb inh; inhibition, % at 1 µM; GDH-TPI coupled enzyme counterscreen, fluorescence; AID 652141; in the data active = inhibition above about 10%
* marks the source's active call; other numbers are inactive results; · = no result given; + = active, no number. Cut-off read from the data, not from the text of the source, unless noted: active = inhibition above about 27%; inactive = the rest.

SMILES	Mtb betalactam	FBA Mtb inh	Rv3671c inh	Mtb UGM inh	GDH-TPI counter-1	Mtb FBA confirm	GDH-TPI counter-2
COc1ccccc1CNC(=O)COC(=O)/C=C/c1ccc2c(c1)OCO2	6	3	-2	1	21	·	·
COc1ccc(-c2c3c(cc4ncn(Cc5ccccc5)c24)COC3=O)cc1	-6	63*	-4	5	4	141*	138*
COc1ccc(-c2cn3cc(C(=O)NN)ccc3n2)cc1	4	42*	-16	0	4	89*	78*
CCC(C)Sc1cccc(-c2nc3ccccn3c2NCc2ccccc2)c1 (configuration not stated)	9	32*	1	1	5	113*	91*
C=C(C)COc1ccc2c(C)c(CCC(=O)N3C[C@H]4C[C@@H](C3)c3cccc(=O)n3C4)c(=O)oc2c1	-3	70*	8	3	24	65*	53*
COC(=O)C(Cc1ccc(O)cc1)NC(=O)C(CC(=O)OC(C)(C)C)NC(=O)OC(C)(C)C (configuration not stated)	4	0	-1	3	3	·	·
COc1cccc(CNC(=O)C2CCN(S(=O)(=O)N3CCC(C)CC3)CC2)c1	-9	4	5	-5	11	·	·
Cc1ccc(/C=C/C(=O)Nc2cc(=O)n(C)c(=O)n2C)o1	2	-3	0	4	2	·	·
Cc1ccc(C(=O)N2CCCC(N(C)Cc3ccccc3)C2)s1 (configuration not stated)	4	3	·	-3	-1	·	·
COc1cccc2[nH]c(C(=O)NC(C)c3ccccc3)cc12 (configuration not stated)	2	50*	-4	0	-6	156*	117*
CC1CCCCN1Cc1c(O)ccc2c(=O)c(-c3ccc(Cl)cc3Cl)coc12 (configuration not stated)	-8	62*	-4	2	18	+	+
Cc1ccccc1C1N=C2Oc3ccccc3C=C2C(=O)N1 (configuration not stated)	·	96*	·	·	·	70*	52*
Cc1cc(O)ccc1-c1cccc2nccn12	·	49*	·	·	-3	-4	-3
CCCc1cc(=O)[nH]c2nnc(SCC(=O)NC3CCCC3)n12	1	3	-3	0	-6	·	·
Cc1c(O)ccc2c(CN3CCN(C/C=C/c4ccccc4)CC3)cc(=O)oc12	97	64*	5	-1	0	74*	56*
CC(C)(C)C(=O)Oc1ccc2cc(-c3ccc4ccccc4n3)c(=O)oc2c1	14	8	6	0	-1	·	·
CCN(CC)CC(=O)Nc1cc(N(C)C)nc2ccccc12	-10	36*	1	-2	38*	30*	26*
Cc1nc(-c2cn[nH]c2)c2cc(C)oc2n1	2	27*	-4	0	-5	134*	110*
CCCNc1c(NC(C)=O)c(=O)oc2ccccc12	-4	-3	-3	2	-9	·	·
O=C1CC(c2ccccc2Cl)=NN(c2ncnc3ccccc23)C1=O	1	2	-11	4	10	·	·
CNC(=O)/C(C#N)=C/c1c(N2CCN(c3ccccc3)CC2)nc2c(C)cccn2c1=O	-1	37*	-1	0	14	-6	-3
OCCNc1c2ccccc2nc2c(F)c(F)c(F)c(F)c12	-5	72*	1	-2	2	+	+
O=C(NCCCN1CCCC1)c1ccc2c(c1)N(Cc1ccccc1)CCS2	-7	96*	1	1	2	153*	147*
Clc1cccc(-c2cccc3nccn23)c1Cl	·	7	·	·	4	·	·
N#CC12COC3(CCCCC3C1(C#N)C#N)OC2=N (configuration not stated)	36	39*	8	1	9	75*	61*
SMILES	Mtb betalactam	FBA Mtb inh	Rv3671c inh	Mtb UGM inh	GDH-TPI counter-1	Mtb FBA confirm	GDH-TPI counter-2
N#Cc1cc2ccccc2nc1N	-8	75*	10	-2	26	65*	48*
CCN1CCN(CC(=O)Nc2ccc(S(=O)(=O)N3C(C)CCCC3C)cc2)CC1 (configuration not stated)	2	-6	-10	1	-7	·	·
Cc1cc(C(F)(F)F)c2c(N)c(C(=O)NC3CC3)sc2n1	-14	4	1	1	14	·	·
COc1ccc(NC(=O)Nc2cccc3ccccc23)cc1OC	-2	4	3	-4	-12	·	·
C=C(Cl)COc1ccc2c(CC)cc(=O)oc2c1	10	28*	-1	1	8	+	+
C=CCn1c(SCC(=O)NC2CCCCC2)nnc1-c1sc(N)nc1C	-9	30*	6	-1	10	114*	96*
Cc1sc2nc(CSCC(=O)Nc3ccc(Cl)cc3F)[nH]c(=O)c2c1C	·	-2	·	·	6	·	·
CCC(C)Sc1cccc(-c2nc3ccc(Cl)cn3c2NCc2ccccc2)c1 (configuration not stated)	5	23	-3	1	18	·	·
COCCNC(=O)C1(C)CCN(C(=O)c2ccc3c(c2)C(C)(C)CCC3(C)C)C1 (configuration not stated)	·	27*	·	·	-1	-4	-8
Cc1ccc(Nc2nc3ccc(Cl)cc3n3cnnc23)cc1F	14	4	-17	-1	14	·	·
O=C(O)c1cccc(N2C(=O)c3cccc4cccc(c34)C2=O)c1	1	3	·	-2	19	·	·
COc1ccc2c(C)cc(N3CCOCC3)nc2c1	-3	12	-3	1	7	·	·
O=C(Nc1cccc(Cl)c1)NC1CC2CCC(C1)N2Cc1cccs1 (configuration not stated)	1	6	5	3	-1	·	·
COc1ccc2oc(C(=O)OCC(=O)NC3CCCCC3)c(C)c2c1	-10	39*	-3	0	10	90*	78*
Nc1ccc(Nc2ccccc2)c(S(=O)(=O)O)c1	-7	90*	5	-2	13	84*	70*
COc1ccc(N(C(=O)c2snc(C(N)=O)c2N)C(C(=O)NCc2ccccc2)c2ccc(O)cc2)cc1 (configuration not stated)	·	-6	·	·	-1	·	·
CC1(C)Oc2ccc3ccc(=O)oc3c2CC1O (configuration not stated)	-5	78*	-3	1	27	80*	69*
Cc1[nH]n(-c2ccccc2)c(=O)c1C=Nc1ccc2[nH]c(=O)[nH]c2c1	9	2	-6	-1	15	·	·
CCC(=O)c1c[nH]c(C(=O)NCc2cccc(C(F)(F)F)c2)c1	-6	79*	14	2	5	+	+
CN(CC1CCOCC1)C(=O)CC1C(=O)NCCN1Cc1cccc(Oc2ccccc2)c1 (configuration not stated)	4	-2	-4	4	3	·	·
COCCCNC(=O)Cn1nc(-c2ccc(C)cc2)ccc1=O	1	8	6	2	8	·	·
